# Key:
# Settings in all cases: concentration: 1 μM, replicates: in singlicate; n = 1
# MTOR = test system: MTOR
# MUSK = test system: MUSK
# MYLK2 = test system: MYLK2
# MYLK4 = test system: MYLK4
# MYLK = test system: MYLK
# MYO3A = test system: MYO3A
# MYO3B = test system: MYO3B
# NDR1 = test system: T1, NDR1
# T1 construct: gene STK38
# NDR2 = test system: NDR2
# NEK10 = test system: NEK10
# NEK11 = test system: NEK11
# NEK1 = test system: NEK1
# NEK2 = test system: NEK2
# NEK3 = test system: NEK3
# NEK4 = test system: NEK4
# NEK5 = test system: NEK5
# NEK6 = test system: NEK6
# NEK7 = test system: NEK7
# NEK9 = test system: NEK9
# NIK = test system: T2, NIK
# T2 construct: gene MAP3K14
# 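Further: KINOMEscan kinase panel screen.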
SMILES,%Inh (MTOR),%Inh (MUSK),%Inh (MYLK2),%Inh (MYLK4),%Inh (MYLK),%Inh (MYO3A),%Inh (MYO3B),%Inh (NDR1),%Inh (NDR2),%Inh (NEK10),%Inh (NEK11),%Inh (NEK1),%Inh (NEK2),%Inh (NEK3),%Inh (NEK4),%Inh (NEK5),%Inh (NEK6),%Inh (NEK7),%Inh (NEK9),%Inh (NIK)
Nc1ncnc2scc(-c3ccc(NC(=O)Cc4cc(F)ccc4F)cc3)c12.O=C(O)C(F)(F)F [SB-731254-M],0%,2%,38%,72%,8%,29%,0%,12%,25%,0%,36%,20%,24%,35%,16%,47%,3%,0%,20%,0%
COc1cccc(C2=C(Nc3cccc(O)c3)C(=O)NC2=O)c1 [SB-390771],38%,0%,0%,6%,27%,17%,0%,18%,0%,67%,0%,0%,0%,19%,2%,2%,0%,7%,15%,7%
Cc1ccc(O)cc1Nc1ccnc2cc(-c3ccc(CN4CCCCC4)o3)ccc12 [GW557777],0%,3%,0%,2%,9%,4%,0%,0%,4%,0%,0%,0%,11%,3%,0%,0%,0%,9%,0%,0%
CN(C)CCOc1ccc(-c2cc(-c3ccc(Cl)c(O)c3)c(-c3ccncc3)[nH]2)cc1.Cl.Cl [SB-684387],19%,0%,28%,9%,18%,39%,13%,35%,42%,0%,38%,9%,14%,2%,0%,22%,0%,0%,17%,0%
Cn1cc(-c2cnc(N)c3c(-c4ccc5c(c4)CCN5C(=O)Cc4ccccc4)csc23)cn1 [GSK2593074],0%,24%,55%,0%,4%,0%,45%,10%,2%,22%,47%,0%,28%,1%,0%,5%,0%,0%,0%,0%
Cn1cc(-c2ccc3c(c2)CCN3C(=O)Cc2cc(F)cc(C(F)(F)F)c2)c2c(N)ncnc21 [GSK2635225],35%,28%,27%,1%,12%,42%,0%,25%,13%,6%,8%,9%,18%,0%,13%,0%,6%,0%,25%,15%
N#CC1(c2cccc(C(=O)Nc3cccc(Oc4ccc5nc(NC(=O)C6CC6)sc5n4)c3)c2)CC1,3%,0%,0%,0%,23%,0%,0%,18%,0%,0%,0%,40%,0%,30%,0%,0%,0%,0%,0%,0%
Cc1cc(-c2ccnc(Nc3cccc(C#N)c3)n2)cc(C)c1O [GSK1440913],7%,25%,76%,100%,13%,0%,0%,10%,12%,20%,1%,0%,0%,43%,1%,83%,0%,0%,13%,62%
COc1cc(Nc2nccc(N3CCC(NS(=O)(=O)c4ccc(NC(C)=O)cc4)CC3)n2)cc(OC)c1OC [GSK1379825],16%,14%,61%,0%,1%,0%,0%,0%,0%,17%,0%,83%,1%,89%,3%,100%,62%,86%,45%,26%
Cc1ccc(-c2ccc3occ(-c4ccc(S(C)=O)cc4)c3c2)nn1 (stereo not shown),17%,3%,11%,0%,0%,0%,1%,2%,15%,25%,0%,0%,0%,30%,0%,0%,0%,0%,0%,0%
Cl.Cl.NC(CNC(=O)c1cc(Br)c(-c2ccnc3[nH]ccc23)s1)c1ccccc1 (stereo not shown) [GSK1322949],26%,22%,27%,97.2%,62%,34%,0%,96.4%,95.5%,1%,0%,54%,0%,5%,0%,16%,0%,0%,23%,11%
CCOc1nccc(-c2c(-c3ccc(F)cc3)ncn2C2CCNCC2)n1 [SB-249175],0%,0%,0%,19%,31%,90%,0%,6%,12%,27%,50%,9%,0%,13%,0%,31%,4%,10%,7%,5%
CN(C)CCNS(=O)(=O)c1ccc(-c2ccnc3[nH]ccc23)cc1 [GSK977620],17%,23%,35%,99.5%,28%,0%,0%,29%,15%,17%,0%,99.8%,0%,0%,4%,1%,1%,0%,0%,0%
COc1ccc(NC(=O)c2ccoc2)cc1-c1ccc(C(=O)NCC2CC2)cc1 [GW810437],36%,0%,0%,0%,0%,7%,21%,32%,16%,16%,0%,0%,0%,37%,0%,0%,0%,0%,7%,40%
O=C(Nc1n[nH]c2nc(-c3ccccc3O)ccc12)C1CC1 [SB-711880],16%,0%,85%,0%,28%,36%,1%,6%,0%,0%,0%,0%,0%,18%,0%,0%,0%,3%,6%,18%
Cl.N#CCc1ccc(Nc2nccc(Nc3ccc(Oc4ccccc4)cc3)n2)cc1 [GW639905],24%,14%,1%,9%,0%,0%,3%,0%,0%,8%,0%,0%,5%,0%,16%,24%,0%,0%,0%,0%
COc1cccc(NC(=O)NCCNc2ccnc(Nc3ccc(F)cc3)n2)c1 [GSK1379879],32%,5%,0%,0%,16%,22%,0%,18%,0%,0%,0%,0%,0%,9%,0%,11%,0%,0%,0%,27%
